Experimental data reported in PubChem BioAssay (NCI).
Compounds without any hit were thinned out: in the full panel of roughly 79,000, 15% have a hit. Unmarked numbers belong to inactive results. The source made the active and inactive calls. Cut-off read from the data, not from the text of the source: active = growth inhibition above about 70%; inactive = the rest.

Key:
[1] = NCI Yeast Anticancer Drug Screen. Data for the rad50 strain (AID 155);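 note: 0% = growth of vehicle-only cultures of the same strain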; conditions: S. cerevisiae rad50 strain growth inhibition, hits give high values
Procedure, shortened: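 A DNA repair-deficient yeast mutant serves as the test organism; compound-induced growth inhibition is calculated against vehicle-treated cells.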

[2] = NCI Yeast Anticancer Drug Screen. Data for the mec2-1 strain (AID 157); conditions: S. cerevisiae mec2-1 strain, hits give high values
Procedure, shortened: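 Yeast mec2-1 mutant treated with compound. Readout: growth inhibition vs vehicle controls.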

[3] = NCI Yeast Anticancer Drug Screen. Data for the sgs1 mgt1 strain (AID 161);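 note: 0% = growth of cultures given vehicle only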; conditions: S. cerevisiae sgs1 mgt1 strain, hits give high values
Procedure, shortened: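 Genetically altered yeast, compound exposure, growth inhibition relative to vehicle.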

[4] = NCI Yeast Anticancer Drug Screen. Data for the cln2 rad14 strain (AID 165);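 note: 0% = growth equal to vehicle treated cultures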; conditions: S. cerevisiae cln2 rad14 strain, hits give high values
Procedure, shortened: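 cln2 rad14 yeast strain; compound exposure; growth inhibition read vs vehicle controls.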

[5] = NCI Yeast Anticancer Drug Screen. Data for the bub3 strain (AID 167); conditions: S. cerevisiae bub3 mutant strain, hits give high values
Procedure, shortened: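 Inhibition values come from growth of compound-treated mutant yeast normalised to vehicle-treated controls.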

[6] = NCI Yeast Anticancer Drug Screen. Data for the mlh1 rad18 strain (AID 175); conditions: S. cerevisiae mlh1 rad18 strain growth inhibition, hits give high values
Procedure, shortened: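 Yeast w/ defined DNA-repair lesions; compound exposure; growth vs vehicle controls → % inhibition.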

[7] = at 5.0 µM (retest, dose inferred, filed as 0.5)
[8] = at 50.0 µM (retest, dose inferred, filed as 5.0)

SMILES	growth inhibition [1, 7]	growth inhibition [1, 8]	growth inhibition ([1]; at 50.0 µM)	growth inhibition [2, 7]	growth inhibition [2, 8]	growth inhibition ([2]; at 50.0 µM)	growth inhibition [3, 7]	growth inhibition [3, 8]	growth inhibition ([3]; at 50.0 µM)	growth inhibition [4, 7]	growth inhibition [4, 8]	growth inhibition ([4]; at 50.0 µM)	growth inhibition [5, 7]	growth inhibition [5, 8]	growth inhibition ([5]; at 50.0 µM)	growth inhibition [6, 7]	growth inhibition [6, 8]	growth inhibition ([6]; at 50.0 µM)
CCCN(CCC)C(=O)c1ccc(C)cc1	1%	21%	4.3%	2%	5%	97.9% (active)	2%	5%	0.05%	3%	24%	-17.1%	3%	28%	2.9%	-3%	17%	7.2%
Cc1cc2cccnc2c2ncccc12	34%	98% (active)	99% (active)	9%	99% (active)	99.2% (active)	5%	98% (active)	99.1% (active)	-9%	98% (active)	97.5% (active)	21%	99% (active)	99.3% (active)	25%	99% (active)	98.7% (active)
CCN(CC)CCNC(Cc1ccccc1)c1ccc(OCc2ccccc2)cc1 (centres undefined)	39%	98% (active)	86.7% (active)	28%	98% (active)	42.4%	42%	99% (active)	72% (active)	35%	94% (active)	57.2%	49%	99% (active)	87.6% (active)	47%	98% (active)	84.8% (active)
CCNc1nnnn1CC	-37%	1%	-2.5%	-2%	-2%	2.1%	0%	5%	-5.35%	2%	4%	12.3%	-1%	-2%	22.9%	6%	18%	2.8%
O=C(c1ccccc1)c1ccc(O)c2ncccc12	23%	99% (active)	98.6% (active)	-11%	99% (active)	97.8% (active)	10%	99% (active)	99% (active)	-8%	99% (active)	98% (active)	5%	99% (active)	98.5% (active)	17%	98% (active)	98.3% (active)
O=C1C=C(Cl)C(=O)c2ccccc21	90% (active)	99% (active)	99% (active)	35%	100% (active)	99% (active)	30%	99% (active)	99.3% (active)	31%	98% (active)	99.1% (active)	47%	99% (active)	98.8% (active)	53%	99% (active)	99% (active)
N=C(N)Sc1cccc[n+]1[O-]	99% (active)	99% (active)	98.8% (active)	99% (active)	99% (active)	98.9% (active)	100% (active)	99% (active)	98.2% (active)	98% (active)	98% (active)	97.4% (active)	100% (active)	99% (active)	99% (active)	99% (active)	99% (active)	98.2% (active)
Fc1ccc(NCCS)cc1	-18%	90% (active)	85.2% (active)	-27%	95% (active)	87.8% (active)	-18%	61%	79.1% (active)	-4%	66%	60.2%				-31%	90% (active)	84.3% (active)
CN(C)c1ccc(/C=C/c2nccc3ccccc23)cc1	-9%	96% (active)	91% (active)	8%	96% (active)	91.9% (active)	3%	97% (active)	94.7% (active)	-8%	96% (active)	75.5% (active)	4%	97% (active)	93.7% (active)	10%	95% (active)	91% (active)
NC(=S)Nc1ccc2c(c1)Cc1ccccc1-2	2%	29%	64.5%	-4%	3%	-0.4%	2%	23%	59.9%				0%	58%	47%	7%	38%	60.4%
